Reference: PubChem BioAssay AID686979 (National Center for Advancing Translational Sciences (NCATS), 2013)
Hit rate of the full screen: of about 420,000 compounds, about 50,000 (12%) were called active. Roughly 26% stayed inconclusive and do not appear here. The entries come from a sample that favours actives as a whole. A call without a number means that no potency is given here. Values without a mark were called inactive. Calls follow the shape of the dose curve; as a rule, active = well fitted inhibition curve with a large enough effect; inconclusive = small, poorly fitted or top-dose-only effect; inactive = flat fitted curve, though single readings scatter.

assay: qHTS for Inhibitors of human tyrosyl-DNA phosphodiesterase 1 (TDP1): qHTS in cells in presence of CPT; conditions: chicken DT40 Tdp1-/-;hTDP1 cells + 20 nM CPT, ATP luminescence, 48 h; series mostly up to 46.2 µM; also: nearly all actives have a fitted effect of over 55% in size
How it was run: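 Cell growth measured by CellTiter-Glo luminescence after a minimum 48 h, 37 C compound exposure with 20 nM CPT in Tdp1-knockout DT40 cells stably expressing hTDP1, seeded 400/well; qHTS titration format.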
Potency is read from the fitted curve at half-maximal effect.

Row | Structure (SMILES) | Potency | activity change, negative = growth inhibition
1 | Nc1nnc(SCC(=O)OCc2ccc(Cl)c(Cl)c2)s1 | inactive | –
2 | COCc1nnc(NC(=O)c2ccc3c(c2)OCO3)s1 | inactive | –
3 | CCCN(CCC)C(=S)Nc1cc(C(=O)OC)ccc1C(=O)OC | 18.4 µM (active) | –
4 | COc1ccc2oc(=O)cc(CN3CCOCC3)c2c1 | inactive | –
5 | Cc1ccc(F)cc1S(=O)(=O)Nc1cccc(C(=O)N2CCCC(C(N)=O)C2)c1 (centres undefined) | inactive | –
6 | COc1cccc(CN2CCC(C(=O)NC(c3ccc4c(c3)OCO4)c3ccccn3)CC2)c1 (centres undefined) | inactive | –
7 | CCc1cc2c(cc3c(=O)n(CC(=O)N4CCN(c5cc(Cl)ccc5C)CC4)nc(CC)n32)s1 | inactive | –
8 | O=c1c2ccccc2ncn1/N=C/c1ccccc1 | inactive | –
9 | COc1ccc(-n2c(CNC(=O)c3cc(C(F)(F)F)ccc3Cl)nnc2SC)cc1 | inactive | –
10 | COC(=O)[C@@H]1C[C@H](NC(=O)c2ccccc2C(F)(F)F)CN1Cc1cccc(O)c1 | – | 9.61% [at 9.04 µM]
11 | O=C(Nc1ccc(Oc2ccccc2)cc1)C1CCN(S(=O)(=O)c2ccc(Cl)cc2)CC1 | inactive | –
12 | CCCCC(=O)N(C)c1c(CC)nc2c(OCc3ccc(Cl)cc3Cl)cccn12 | 20.6 µM (active) | –
13 | CC(C)C(=O)Nc1nnc(SCC(=O)N2C(C)CCCC2C)s1 (centres undefined) | inactive | –
14 | CCN(/N=C/c1ccccc1)c1cc(=O)n(C)c(=O)[nH]1 | inactive | –
15 | N#CC1=C(N)OC2=C(C(=O)CCC2)C1C1CC=CCC1 (centres undefined) | inactive | –
16 | Cc1ccc(-n2ncc3c(N4CCC(C(N)=O)CC4)ncnc32)cc1 | inactive | –
17 | CC(C)(C)c1ccc(C(=O)C[n+]2cccc3cc(Cl)ccc32)cc1 | 5.01 µM (active) | –
18 | CCCN(CCC)CCCNC(=O)CNC(=O)c1nn(-c2ccc(OC)cc2)c(=O)c2ccccc12 | inactive | –
19 | CCOC(=O)c1ccc(NC(=O)CSc2nnc(COc3ccccc3OC)n2C)cc1 | inactive | –
20 | COc1ccccc1C(=O)N[C@@H]1c2ccccc2C2(CCN(C(=O)c3csnn3)CC2)[C@H]1OC | – | -8.07% [at 9.04 µM]
21 | CCCCOc1ccc(C(=O)NCC(=O)OCC(=O)N2CCN(S(=O)(=O)c3ccc(C)cc3C)CC2)cc1 | inactive | –
22 | CCc1nn(CC(=O)N2CCN(c3cc(C)ccc3C)CC2)c(=O)c2cc3occc3n12 | inactive | –
23 | COc1cc(C(=O)OCC(=O)N(CC(C)C)C2CCS(=O)(=O)C2)ccc1OCC(C)C (centres undefined) | inactive | –
24 | CCOC(=O)N1CCN(Cc2nc3ccc([N+](=O)[O-])cc3c(=O)n2-c2cccc(OC)c2)CC1 | inactive | –
25 | Cc1c(Cl)cccc1NC(=O)C1CCCN(c2ncnc3onc(C)c23)C1 (centres undefined) | 8.2 µM (active) | –
26 | COc1cc(/C=C2\SC(=S)N(Nc3ncc(C(F)(F)F)cc3Cl)C2=O)cc(OC)c1OC | inactive | –
27 | Cc1ccc(-c2cc(C(=O)Nc3nn[nH]n3)c3ccccc3n2)c(C)c1 | inactive | –

Row | Structure (SMILES) | Potency | activity change, negative = growth inhibition
28 | O=C(COC(=O)Cn1[nH]c(=O)c2ccccc2c1=O)Nc1ncc(Cl)cc1Cl | inactive | –
29 | CCOc1ccc(S(=O)(=O)NCCC(=O)NCC2CCCO2)cc1 (centres undefined) | inactive | –
30 | COc1ccc(S(=O)(=O)N2CCCCCC2)cc1NC(=O)Cc1ccc(OC)c(OC)c1 | inactive | –
31 | O=C(CN1C(=O)COc2ccc(Cl)cc21)Nc1ccc(N2CCOCC2)cc1 | inactive | –
32 | Cc1cc(C)c2oc(C(=O)Nc3ccc(S(=O)(=O)Nc4nccc(C)n4)cc3)cc(=O)c2c1 | inactive | –
33 | COc1cc(/C=N/NC(=O)CCc2n[nH]c(=O)[nH]c2=O)ccc1O | inactive | –
34 | C=CC[C@H](CC(=O)NCCO)C(=O)N[C@@H](COC(=O)[C@@H](CC=C)Cc1ccc(F)cc1)Cc1c[nH]c2ccccc12 | 29.1 µM (active) | –
35 | Cc1ccccc1NC(=O)Cc1nc(COC(=O)c2ccc(C(F)(F)F)cc2)cs1 | inactive | –
36 | CC(=O)N[C@H]1[C@H]([C@H](O)[C@H](O)CO)OC(C(=O)O)=C[C@@H]1O | inactive | –
37 | Cc1cccc[n+]1CC(=O)c1ccccc1 | inactive | –
38 | COc1ccc(Nc2oc(-c3ccccc3Cl)nc2C#N)cc1 | 2.91 µM (active) | –
39 | NNC(=O)CSc1nnc(-c2ccccc2)n1-c1ccccc1 | inactive | –
40 | O=C(c1ccco1)N1CCN(C(=O)C2CC(c3ccc(F)cc3)=NO2)CC1 (centres undefined) | inactive | –
41 | COCCNC(=O)c1ccc2c(c1)ncn2-c1ccc(C)c(Cl)c1 | inactive | –
42 | Cc1ccc(C(=O)NCC(=O)OCc2nnc(-c3ccccc3)o2)cc1 | inactive | –
43 | CC(C)=CCCC1(C)C=Cc2c(ccc3c2[nH]c2cc(O)c(C)cc23)O1 (centres undefined) | 16.4 µM (active) | –
44 | CC1CCN(CCC(=O)Nc2ccccc2)CC1 | inactive | –
45 | COc1ccccc1CN1CCC(CNC(=O)c2cnn(-c3ccccc3Cl)c2C2CCN(C(=O)OC(C)(C)C)CC2)CC1 | 8.2 µM (active) | –
46 | COc1ccc(-c2ocnc2C(=O)Nc2ccc3c(c2)CCC3)cc1 | inactive | –
47 | COc1cccc(CNC(=O)c2nnn(CC(=O)Nc3cc(Cl)ccc3C)c2N)c1 | inactive | –
48 | Cn1c(=O)[nH]c(=O)c2c1nc(NCCc1ccccc1)n2Cc1ccc(F)cc1 | 23.1 µM (active) | –
49 | COc1ccc(OCCCC(=O)Oc2ccc(OC)cc2)cc1 | inactive | –
50 | CSc1nc2ccccc2cc1/C=C(\C#N)c1ccc(Cl)cc1Cl | inactive | –
51 | CCOC(=O)N1CCC(Nc2c(NCCCN3CCN(CC)CC3)c(=O)c2=O)CC1 | inactive | –
52 | Nc1c(-c2ccccc2)nnn1Cc1ccccc1 | inactive | –
53 | Cc1ccc(C(=O)Nc2nc(-c3ccccc3)ns2)cc1 | inactive | –
54 | C=C1CCN([C@H](C(=O)NCc2cc(OC)c(OC)c(OC)c2)C(C)C)S(=O)(=O)c2ccccc21 | inactive | –
